The supplement of paper PMC10849652
About 8,800 targets were measured; listed, in parts, are those with a hit and a random draw of the rest. About 0.5% of all pairs of compound and target were hits. Values without a mark were called inactive.

compound: CC(C)C1=C2N=C(C=C(N2N=C1)NCC3=CC=CC=C3)NCCCCCCN; experiment: log2 fold change, soluble protein after heating vs DMSO (PISA); higher = thermal stabilisation; K562 lysate, 10 uM; active = over 0.2 and 3.5 SD of the protein, either way, in both replicates (recomputed)
How it was run: (§1)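 K562 pellets were dounce-homogenised in PBS pH 7.4 containing 1 mM MgCl2, and the crude extract, at 1 mg/mL protein, was exposed to 10 μM compound for 30 min. Aliquots were heated for 3 min across 48°C-58°C, pooled, brought to 0.5% NP-40 at 4°C and spun at 21,000xg for 90 min, with the supernatant taken as soluble protein. TMTpro 16plex LC-MS/MS with equalised channel sums quantified that protein. Values are log-two fold changes in thermal stability relative to solvent controls, taken from duplicates.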

UniProt P01116, sequence (P01116 whole entry, looked up): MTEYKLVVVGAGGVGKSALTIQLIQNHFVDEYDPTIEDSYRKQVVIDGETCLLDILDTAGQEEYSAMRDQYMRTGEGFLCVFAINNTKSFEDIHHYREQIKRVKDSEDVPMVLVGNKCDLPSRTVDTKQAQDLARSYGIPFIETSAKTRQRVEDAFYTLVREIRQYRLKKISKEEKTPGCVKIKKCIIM
UniProt P53778, sequence (P53778 whole entry, looked up): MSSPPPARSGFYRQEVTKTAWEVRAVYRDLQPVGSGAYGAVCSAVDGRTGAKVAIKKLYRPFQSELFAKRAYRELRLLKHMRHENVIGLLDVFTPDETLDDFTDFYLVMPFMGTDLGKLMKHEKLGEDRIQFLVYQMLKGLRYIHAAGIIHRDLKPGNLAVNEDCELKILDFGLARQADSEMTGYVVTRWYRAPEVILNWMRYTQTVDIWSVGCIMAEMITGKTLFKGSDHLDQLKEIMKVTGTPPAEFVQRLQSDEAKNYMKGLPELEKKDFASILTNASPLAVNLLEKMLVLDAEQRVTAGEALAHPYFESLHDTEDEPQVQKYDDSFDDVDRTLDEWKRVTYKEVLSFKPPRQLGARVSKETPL
UniProt Q5T3J3, sequence (Q5T3J3 whole entry, looked up): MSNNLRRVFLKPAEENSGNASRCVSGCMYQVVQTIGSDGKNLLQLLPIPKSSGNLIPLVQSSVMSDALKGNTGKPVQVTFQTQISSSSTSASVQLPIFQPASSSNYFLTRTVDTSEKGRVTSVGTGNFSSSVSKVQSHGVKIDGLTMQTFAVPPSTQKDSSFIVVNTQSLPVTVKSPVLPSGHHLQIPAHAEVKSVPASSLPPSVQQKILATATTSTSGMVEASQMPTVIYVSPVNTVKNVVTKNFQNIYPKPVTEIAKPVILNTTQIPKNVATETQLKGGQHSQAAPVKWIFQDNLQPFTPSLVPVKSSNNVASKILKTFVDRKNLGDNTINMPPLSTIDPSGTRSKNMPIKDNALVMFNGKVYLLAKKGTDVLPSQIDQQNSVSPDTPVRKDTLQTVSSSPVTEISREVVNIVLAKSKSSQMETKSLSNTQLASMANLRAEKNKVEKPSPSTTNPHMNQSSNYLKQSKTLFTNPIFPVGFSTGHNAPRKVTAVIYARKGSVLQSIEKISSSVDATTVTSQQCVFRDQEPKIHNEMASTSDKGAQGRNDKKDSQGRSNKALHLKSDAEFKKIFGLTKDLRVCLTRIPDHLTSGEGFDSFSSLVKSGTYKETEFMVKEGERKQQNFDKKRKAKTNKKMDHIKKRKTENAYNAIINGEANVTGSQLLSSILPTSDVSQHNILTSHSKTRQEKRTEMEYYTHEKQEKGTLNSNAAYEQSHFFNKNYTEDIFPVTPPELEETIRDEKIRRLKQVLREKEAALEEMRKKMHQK
UniProt Q9BPZ7, sequence (Q9BPZ7 whole entry, looked up): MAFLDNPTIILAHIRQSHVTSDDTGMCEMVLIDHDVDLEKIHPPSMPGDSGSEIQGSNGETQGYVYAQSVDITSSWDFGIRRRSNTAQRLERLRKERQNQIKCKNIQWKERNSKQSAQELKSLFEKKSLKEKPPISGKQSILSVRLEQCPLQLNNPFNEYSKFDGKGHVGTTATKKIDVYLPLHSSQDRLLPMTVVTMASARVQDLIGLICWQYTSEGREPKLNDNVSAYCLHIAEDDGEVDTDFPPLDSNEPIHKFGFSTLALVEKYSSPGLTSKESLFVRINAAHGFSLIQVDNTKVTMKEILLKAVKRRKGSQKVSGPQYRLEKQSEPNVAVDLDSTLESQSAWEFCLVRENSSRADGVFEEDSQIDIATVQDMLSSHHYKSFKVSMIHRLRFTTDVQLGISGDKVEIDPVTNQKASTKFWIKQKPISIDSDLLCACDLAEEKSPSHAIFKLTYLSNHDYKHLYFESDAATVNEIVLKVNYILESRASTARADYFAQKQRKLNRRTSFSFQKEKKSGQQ
UniProt Q9H204, sequence (Q9H204 whole entry, looked up): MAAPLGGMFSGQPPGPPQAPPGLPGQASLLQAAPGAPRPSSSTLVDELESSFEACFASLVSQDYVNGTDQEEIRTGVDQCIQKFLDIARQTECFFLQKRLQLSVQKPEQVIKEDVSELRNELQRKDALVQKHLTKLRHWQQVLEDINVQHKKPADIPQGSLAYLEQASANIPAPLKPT
UniProt Q9UBG0, sequence (Q9UBG0 whole entry, looked up): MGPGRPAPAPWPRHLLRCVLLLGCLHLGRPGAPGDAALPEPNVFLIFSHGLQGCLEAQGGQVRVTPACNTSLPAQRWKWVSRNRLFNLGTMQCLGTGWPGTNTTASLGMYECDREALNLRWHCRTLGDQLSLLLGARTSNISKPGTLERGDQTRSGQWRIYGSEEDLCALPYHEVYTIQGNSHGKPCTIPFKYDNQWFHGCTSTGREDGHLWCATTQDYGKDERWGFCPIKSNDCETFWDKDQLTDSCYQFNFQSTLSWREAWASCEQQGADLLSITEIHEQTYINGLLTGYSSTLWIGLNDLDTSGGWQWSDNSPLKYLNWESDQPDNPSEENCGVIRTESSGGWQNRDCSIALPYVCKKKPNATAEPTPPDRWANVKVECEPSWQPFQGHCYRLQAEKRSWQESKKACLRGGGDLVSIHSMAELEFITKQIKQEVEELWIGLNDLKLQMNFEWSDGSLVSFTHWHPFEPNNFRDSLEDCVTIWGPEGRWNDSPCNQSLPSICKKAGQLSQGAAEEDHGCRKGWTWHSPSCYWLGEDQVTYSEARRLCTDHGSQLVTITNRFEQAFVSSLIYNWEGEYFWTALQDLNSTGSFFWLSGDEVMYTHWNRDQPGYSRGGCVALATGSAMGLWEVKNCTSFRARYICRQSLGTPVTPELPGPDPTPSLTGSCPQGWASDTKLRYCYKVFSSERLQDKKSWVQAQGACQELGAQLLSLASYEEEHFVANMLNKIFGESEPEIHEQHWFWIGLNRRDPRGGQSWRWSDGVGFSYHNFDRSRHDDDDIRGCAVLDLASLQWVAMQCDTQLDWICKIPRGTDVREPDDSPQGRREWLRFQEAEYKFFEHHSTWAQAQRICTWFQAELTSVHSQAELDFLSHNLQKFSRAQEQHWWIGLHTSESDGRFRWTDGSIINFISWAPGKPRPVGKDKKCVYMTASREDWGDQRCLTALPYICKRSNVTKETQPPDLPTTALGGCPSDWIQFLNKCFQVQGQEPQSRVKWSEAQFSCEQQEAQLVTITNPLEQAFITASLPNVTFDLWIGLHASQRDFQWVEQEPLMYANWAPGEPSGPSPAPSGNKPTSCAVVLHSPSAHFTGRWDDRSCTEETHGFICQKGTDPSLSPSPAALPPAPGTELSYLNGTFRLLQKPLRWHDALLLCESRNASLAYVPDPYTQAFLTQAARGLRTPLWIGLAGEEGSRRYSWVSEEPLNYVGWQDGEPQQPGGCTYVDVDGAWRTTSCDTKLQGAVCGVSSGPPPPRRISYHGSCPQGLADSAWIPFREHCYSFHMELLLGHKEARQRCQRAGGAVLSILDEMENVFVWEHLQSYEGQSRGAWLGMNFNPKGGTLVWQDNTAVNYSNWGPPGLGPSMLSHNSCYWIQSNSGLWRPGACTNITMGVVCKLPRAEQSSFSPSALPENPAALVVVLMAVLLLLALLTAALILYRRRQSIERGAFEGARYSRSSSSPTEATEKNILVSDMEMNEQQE
UniProt Q8N3R9, sequence (Q8N3R9 whole entry, looked up): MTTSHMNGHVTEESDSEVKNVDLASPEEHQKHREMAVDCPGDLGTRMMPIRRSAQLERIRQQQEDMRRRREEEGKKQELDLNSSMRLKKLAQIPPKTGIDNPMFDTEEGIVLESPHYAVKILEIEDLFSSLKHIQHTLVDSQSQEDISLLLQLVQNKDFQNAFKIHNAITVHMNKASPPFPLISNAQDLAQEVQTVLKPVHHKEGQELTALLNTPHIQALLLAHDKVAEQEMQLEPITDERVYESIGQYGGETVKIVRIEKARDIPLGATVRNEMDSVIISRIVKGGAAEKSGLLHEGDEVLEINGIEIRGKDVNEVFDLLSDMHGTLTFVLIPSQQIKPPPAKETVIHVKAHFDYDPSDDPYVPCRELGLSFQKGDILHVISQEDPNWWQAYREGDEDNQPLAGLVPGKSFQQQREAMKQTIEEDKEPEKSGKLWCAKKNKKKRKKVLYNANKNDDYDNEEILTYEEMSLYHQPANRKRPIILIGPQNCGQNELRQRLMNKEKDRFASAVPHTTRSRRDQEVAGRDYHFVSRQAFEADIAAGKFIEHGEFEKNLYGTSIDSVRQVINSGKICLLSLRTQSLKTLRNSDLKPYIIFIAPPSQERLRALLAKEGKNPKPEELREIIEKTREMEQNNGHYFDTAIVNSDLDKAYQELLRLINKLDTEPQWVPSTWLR
UniProt Q08380, sequence (Q08380 whole entry, looked up): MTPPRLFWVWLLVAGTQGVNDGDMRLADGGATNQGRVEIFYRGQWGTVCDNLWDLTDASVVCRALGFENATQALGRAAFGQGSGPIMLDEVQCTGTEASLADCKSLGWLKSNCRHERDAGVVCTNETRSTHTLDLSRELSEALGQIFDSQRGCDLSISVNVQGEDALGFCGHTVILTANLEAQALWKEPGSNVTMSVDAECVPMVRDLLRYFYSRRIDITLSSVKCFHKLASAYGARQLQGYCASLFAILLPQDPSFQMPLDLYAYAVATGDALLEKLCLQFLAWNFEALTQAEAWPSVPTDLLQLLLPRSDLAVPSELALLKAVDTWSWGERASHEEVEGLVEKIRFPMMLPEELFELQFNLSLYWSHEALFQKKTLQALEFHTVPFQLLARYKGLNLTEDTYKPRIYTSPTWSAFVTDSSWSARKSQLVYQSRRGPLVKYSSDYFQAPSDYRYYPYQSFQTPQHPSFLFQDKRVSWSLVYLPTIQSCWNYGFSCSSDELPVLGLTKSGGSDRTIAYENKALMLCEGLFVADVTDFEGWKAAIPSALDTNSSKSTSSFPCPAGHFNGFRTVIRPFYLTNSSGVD
UniProt Q16553, sequence (Q16553 whole entry, looked up): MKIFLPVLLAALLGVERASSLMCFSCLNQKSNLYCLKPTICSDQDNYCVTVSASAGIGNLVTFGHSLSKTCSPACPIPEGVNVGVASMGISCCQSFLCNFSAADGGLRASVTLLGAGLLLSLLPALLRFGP

Question: Which log2 fold change does the source give for KLC1 isoform 10 (UniProt Q07866) here?
Answer: -0.129

Question: For LRIF1 (UniProt Q5T3J3), which log2 fold change is on record?
Answer: 0.089

Question: KIF26A (UniProt Q9ULI4) was tested. Which log2 fold change did it give?
Answer: 0.008

Question: With KRI1 (UniProt Q8N9T8) as the target, how does the log2 fold change read?
Answer: 0.043

Question: Which log2 fold change does the source give for MEGF8 (UniProt Q7Z7M0) here?
Answer: -0.057

Question: Which log2 fold change does the source give for MDM2 isoform 11 (UniProt Q00987) here?
Answer: -0.006

Question: For KRAS (UniProt P01116), which log2 fold change is on record?
Answer: -0.008

Question: With MMS22L (UniProt Q6ZRQ5) as the target, how does the log2 fold change read?
Answer: -0.085

Question: Which log2 fold change does the source give for MBTPS1 (UniProt Q14703) here?
Answer: -0.029

Question: Which log2 fold change does the source give for MAPK7 (UniProt Q13164) here?
Answer: 0.025

Question: How did the log2 fold change turn out when MARF1 (UniProt Q9Y4F3) was run?
Answer: -0.045

Question: MOCS3 (UniProt O95396) was tested. Which log2 fold change did it give?
Answer: -0.018

Question: LSM11 (UniProt P83369) was tested. Which log2 fold change did it give?
Answer: 0.004

Question: Which log2 fold change does the source give for LYN isoform 2 (UniProt P07948) here?
Answer: -0.061

Question: MDM1 (UniProt Q8TC05) was tested. Which log2 fold change did it give?
Answer: -0.029

Question: KIF3C (UniProt O14782) was tested. Which log2 fold change did it give?
Answer: -0.015

Question: MED28 (UniProt Q9H204) was tested. Which log2 fold change did it give?
Answer: -0.002

Question: Which log2 fold change does the source give for KRAS isoform 2 (UniProt P01116) here?
Answer: -0.05

Question: With MAPKAP1 (UniProt Q9BPZ7) as the target, how does the log2 fold change read?
Answer: -0.031

Question: With LGALS3BP (UniProt Q08380) as the target, how does the log2 fold change read?
Answer: 0

Question: MRC2 (UniProt Q9UBG0) was tested. Which log2 fold change did it give?
Answer: -0.015

Question: With MPDZ (UniProt O75970) as the target, how does the log2 fold change read?
Answer: -0.015

Question: How did the log2 fold change turn out when MRPL22 (UniProt Q9NWU5) was run?
Answer: 0.058

Question: MARCHF6 (UniProt O60337) was tested. Which log2 fold change did it give?
Answer: -0.012

Question: KIFC3 isoform 6 (UniProt Q9BVG8) was tested. Which log2 fold change did it give?
Answer: 0.097

Question: How did the log2 fold change turn out when KIF21A (UniProt H0YI78) was run?
Answer: -0.006

Question: Which log2 fold change does the source give for KMT2B (UniProt Q9UMN6) here?
Answer: 0.53

Question: How did the log2 fold change turn out when MAPK12 (UniProt P53778) was run?
Answer: -0.027

Question: With MPP5 (UniProt Q8N3R9) as the target, how does the log2 fold change read?
Answer: -0.079

compound: CC1=C(C(CC(=O)N1)C2=CC=C(C=C2)C(F)(F)F)C(=O)NC3=C(C=C4C(=C3)C=NN4)F; experiment: as above
How it was run: as §1

Question: Which log2 fold change does the source give for MAPK3 (UniProt H0YEX6) here?
Answer: 0.029

Question: LRIF1 (UniProt Q5T3J3) was tested. Which log2 fold change did it give?
Answer: -0.143

Question: MEX3A (UniProt A1L020) was tested. Which log2 fold change did it give?
Answer: -0.076

Question: For KIF26A (UniProt Q9ULI4), which log2 fold change is on record?
Answer: -0.02

Question: How did the log2 fold change turn out when KRI1 (UniProt Q8N9T8) was run?
Answer: 0.074

Question: Which log2 fold change does the source give for KRAS (UniProt P01116) here?
Answer: -0.037

Question: Which log2 fold change does the source give for MMS22L (UniProt Q6ZRQ5) here?
Answer: 0.007

Question: LY6E (UniProt Q16553) was tested. Which log2 fold change did it give?
Answer: -0.027

Question: With MARF1 (UniProt Q9Y4F3) as the target, how does the log2 fold change read?
Answer: -0.021

Question: How did the log2 fold change turn out when MOCS3 (UniProt O95396) was run?
Answer: 0.056

Question: How did the log2 fold change turn out when LYN isoform 2 (UniProt P07948) was run?
Answer: -0.432

Question: How did the log2 fold change turn out when MDM1 (UniProt Q8TC05) was run?
Answer: -0.027

Question: For KIF3C (UniProt O14782), which log2 fold change is on record?
Answer: 0.03

Question: Which log2 fold change does the source give for MED28 (UniProt Q9H204) here?
Answer: -0.088

Question: For MAPKAP1 (UniProt Q9BPZ7), which log2 fold change is on record?
Answer: -0.103

Question: How did the log2 fold change turn out when LGALS3BP (UniProt Q08380) was run?
Answer: 1.31

Question: MRC2 (UniProt Q9UBG0) was tested. Which log2 fold change did it give?
Answer: 0.002

Question: Which log2 fold change does the source give for MPDZ (UniProt O75970) here?
Answer: -0.173

Question: MRPL22 (UniProt Q9NWU5) was tested. Which log2 fold change did it give?
Answer: 0.001

Question: For MARCHF6 (UniProt O60337), which log2 fold change is on record?
Answer: 0.014

Question: How did the log2 fold change turn out when KIF21A (UniProt H0YI78) was run?
Answer: 0.107

Question: For MAP3K6 (UniProt O95382), which log2 fold change is on record?
Answer: -0.12

Question: How did the log2 fold change turn out when MAPK12 (UniProt P53778) was run?
Answer: 0.074

Question: MPP5 (UniProt Q8N3R9) was tested. Which log2 fold change did it give?
Answer: -0.082
